Compound activity deposited in PubChem by The Scripps Research Institute Molecular Screening Center.
GPR151 activ = activators of human GPR151, primary screen, cell-based, PathHunter beta-arrestin, luminescence. G-protein coupled receptor 151 (Homo sapiens), Q8TDV0. 1% of 650,000 active. activation, % at 11.2 µM. PathHunter beta-arrestin GPR151 cells; in the data active means activation above about 4.9%;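 further: 0% = median of compound wells and 100% = cells with positive control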
Target sequence (Q8TDV0 whole entry, looked up): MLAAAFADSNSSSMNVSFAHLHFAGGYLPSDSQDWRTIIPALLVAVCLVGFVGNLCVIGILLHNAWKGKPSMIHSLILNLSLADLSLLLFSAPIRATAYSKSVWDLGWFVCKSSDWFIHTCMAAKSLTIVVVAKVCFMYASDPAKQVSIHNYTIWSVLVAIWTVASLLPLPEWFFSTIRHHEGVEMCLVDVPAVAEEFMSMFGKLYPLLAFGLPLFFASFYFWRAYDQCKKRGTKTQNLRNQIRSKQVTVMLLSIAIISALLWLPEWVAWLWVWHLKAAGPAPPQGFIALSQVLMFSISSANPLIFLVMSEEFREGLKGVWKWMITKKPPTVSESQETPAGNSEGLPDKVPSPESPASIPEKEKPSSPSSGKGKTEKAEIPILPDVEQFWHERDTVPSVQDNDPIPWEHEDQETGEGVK
FBW7 activator = FBW7 E3 ligase activators, primary screen, biochemical, AlphaScreen, human; F-box/WD repeat-containing protein 7 (Homo sapiens), Q969H0; AlphaScreen FBW7–phospho-cyclin E peptide binding, activator screen; 0.13% of 650,000 active; AID 1259310, 2017; normalized activity (activation), % at 26.1 µM; in the data active means normalized activity above about 1.9%;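 further: purified mutant Fbw7 with reduced substrate affinity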
MITF primary = MITF inhibitors, primary screen, biochemical, AlphaScreen, human; Microphthalmia-associated transcription factor (Homo sapiens), O75030; inhibition, % at 2.6 µM; AlphaScreen MITF homodimerization, bead proximity signal; AID 1259374, 2018; 0.91% of 650,000 active; in the data active means inhibition above about 50%;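 further: 0% = vehicle wells with protein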
TEAD-YAP block = TEAD-YAP interaction inhibition, primary screen, TEAD-YAP interaction inhibitor project, luminescence, HEK-TIYL cells | TEAD-Gal4/YAP UAS-luciferase luminescence | inhibition, % at 9.12 µM | 1.4% of 640,000 active; in the data active means inhibition above about 32%;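 further: 0% = median of test compound wells and 100% = reference inhibitor wells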
GPR151 confirm = GPR151 activators, triplicate retest, confirmation, cell-based, PathHunter beta-arrestin, luminescence. shares compounds with GPR151 activ. GPR151 PathHunter beta-arrestin cells, 90 min; % of EA-reagent control over plate median. activation, % at 11.2 µM. 6,700 tested, under 10 active;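 active means mean percent activation across replicates above the confirmation screen cutoff of 4.91%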
GPR119 ag = GPR119 activators in beta-arrestin cells, counter-screen for GPR151 activator project, cell-based, PathHunter beta-arrestin, luminescence, triplicate; shares compounds with GPR151 activ; 0.3% of 6,700 active; 90 min; 0 = compound-well median, 100 = enzyme-acceptor control; activation, % at 11.2 µM;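 active means mean percent activation in the counterscreen above 29.09%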;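 further: counterscreen on off-target GPR119 to flag nonselective hits from the GPR151 activator screen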
* hit, by the source's call. Sampled rows, rich in hits. Any-hit rate of the full collection: about 3.5%.

What do the screens show for `Cc1sc(NC(=O)CCl)nc1-c1ccc2c(c1)CCN2S(C)(=O)=O`?
GPR151 activ: 0; FBW7 activator: 0; MITF primary: 18; TEAD-YAP block: -10

What do the screens show for `Cc1ccc(S(=O)(=O)NC[C@@H]2CC3C=CC2C3)cc1` (stereo partly drawn)?
GPR151 activ: -1; FBW7 activator: 0; MITF primary: 10; TEAD-YAP block: 1

What do the screens show for `O=C1CC(c2nc3ccccc3[nH]2)CN1c1ccccc1Cl` (stereo not drawn)?
GPR151 activ: 1; FBW7 activator: 0; MITF primary: 9; TEAD-YAP block: -7

How did Cc1cc(NC(=O)COc2cc(F)ccc2[N+](=O)[O-])n(-c2ccccc2)n1 do in these assays?
GPR151 activ: 15*; FBW7 activator: 0; MITF primary: -8; TEAD-YAP block: -1; GPR151 confirm: -1; GPR119 ag: -10

How did COc1cc(OC)cc(C(=O)N2CCc3ccccc3C2CNC(=O)Nc2ccc(Cl)c(Cl)c2)c1 (stereo not drawn) do in these assays?
GPR151 activ: 5.3*; FBW7 activator: 0; MITF primary: -8; TEAD-YAP block: 4; GPR151 confirm: 1; GPR119 ag: 9

Results for CC(=O)N1CCSc2cc(S(=O)(=O)NCc3cccnc3)ccc21 ?
GPR151 activ: -2; FBW7 activator: 1; MITF primary: 10; TEAD-YAP block: 12

Results for COC(=O)c1c(NC(=O)c2ccc3c(c2)OCO3)sc(C(=O)N(C)C)c1C ?
GPR151 activ: -1; FBW7 activator: 0; MITF primary: 16; TEAD-YAP block: -3

What do the screens show for `O=C(/C=C/c1c(F)cccc1Cl)NCc1ccncc1`?
GPR151 activ: 7.2*; FBW7 activator: 0; MITF primary: -3; TEAD-YAP block: -2; GPR151 confirm: -1; GPR119 ag: -16

What do the screens show for `COC(=O)CN(c1ccccc1OC)S(=O)(=O)c1ccc(OC)cc1`?
GPR151 activ: 7.1*; FBW7 activator: 0; MITF primary: -2; TEAD-YAP block: 2; GPR151 confirm: 0; GPR119 ag: 2

Results for Cc1cccc(NC(=O)C2CCCN2C(=O)OCc2ccccc2)c1 (stereo not drawn) ?
GPR151 activ: -1; FBW7 activator: 0; MITF primary: -6; TEAD-YAP block: 2

Results for O=C(CCNS(=O)(=O)c1ccc2[nH]c(=O)ccc2c1)Nc1ccccc1F ?
GPR151 activ: 1; FBW7 activator: 0; MITF primary: 8; TEAD-YAP block: 6

Results for O=C1C=Cc2ccc(N3CCOCC3)c3cccc1c23 ?
GPR151 activ: 6.1*; FBW7 activator: 0; MITF primary: 13; TEAD-YAP block: -13; GPR151 confirm: 0; GPR119 ag: 7

Results for CCOC(=O)c1cccc(NC(=O)CCc2c(C)nc3nc(CN)nn3c2C)c1 ?
GPR151 activ: 5.9*; FBW7 activator: 0; MITF primary: 3; TEAD-YAP block: 12; GPR151 confirm: -2; GPR119 ag: -20

How did Cn1c(=O)oc2cc(S(=O)(=O)N3CCN(C4CCCCC4)CC3)ccc21 do in these assays?
GPR151 activ: -1; FBW7 activator: 0; MITF primary: 4; TEAD-YAP block: -12

How did Cc1cc(OCC(=O)NCc2ccc(F)cc2)ccc1Cl do in these assays?
GPR151 activ: 6.1*; FBW7 activator: 0; MITF primary: 7; TEAD-YAP block: 2; GPR151 confirm: -1; GPR119 ag: -3

How did CC(NC(=O)COC(=O)c1n[nH]c2ccccc12)C12CC3CC(CC(C3)C1)C2 (stereo not drawn) do in these assays?
GPR151 activ: -2; FBW7 activator: 0; MITF primary: 8; TEAD-YAP block: -12

How did NNC(=O)/C(=C\c1ccccc1)NC(=O)c1ccccc1 do in these assays?
GPR151 activ: 1; FBW7 activator: 0; MITF primary: -1; TEAD-YAP block: 7

Results for COc1ccc(Cl)cc1NC(=O)Nc1cccc([N+](=O)[O-])c1C ?
GPR151 activ: 8.3*; FBW7 activator: 0; MITF primary: 18; TEAD-YAP block: 8; GPR151 confirm: 2; GPR119 ag: -1
